Compounds with a hit are over-represented: about 4.1% of the library has one in this group of screens.
FAS-TE inh = FAS thioesterase domain inhibitors, primary screen, biochemical, fluorescence intensity, uHTS. Fatty acid synthase (Homo sapiens), P49327. recombinant FAS-TE, OMFH fluorogenic substrate, fluorescence endpoint. inhibition, % at 15 µM. 360,000 tested, 0.67% active. AID 602261, 2012;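 active = compounds whose normalised, plate-corrected inhibition of enzyme fluorescence in the single-dose primary screen is 50% or more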;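 note: 0% = DMSO with enzyme and 100% = substrate without enzyme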
Target sequence (P49327 whole entry, looked up, the tested form may be a part): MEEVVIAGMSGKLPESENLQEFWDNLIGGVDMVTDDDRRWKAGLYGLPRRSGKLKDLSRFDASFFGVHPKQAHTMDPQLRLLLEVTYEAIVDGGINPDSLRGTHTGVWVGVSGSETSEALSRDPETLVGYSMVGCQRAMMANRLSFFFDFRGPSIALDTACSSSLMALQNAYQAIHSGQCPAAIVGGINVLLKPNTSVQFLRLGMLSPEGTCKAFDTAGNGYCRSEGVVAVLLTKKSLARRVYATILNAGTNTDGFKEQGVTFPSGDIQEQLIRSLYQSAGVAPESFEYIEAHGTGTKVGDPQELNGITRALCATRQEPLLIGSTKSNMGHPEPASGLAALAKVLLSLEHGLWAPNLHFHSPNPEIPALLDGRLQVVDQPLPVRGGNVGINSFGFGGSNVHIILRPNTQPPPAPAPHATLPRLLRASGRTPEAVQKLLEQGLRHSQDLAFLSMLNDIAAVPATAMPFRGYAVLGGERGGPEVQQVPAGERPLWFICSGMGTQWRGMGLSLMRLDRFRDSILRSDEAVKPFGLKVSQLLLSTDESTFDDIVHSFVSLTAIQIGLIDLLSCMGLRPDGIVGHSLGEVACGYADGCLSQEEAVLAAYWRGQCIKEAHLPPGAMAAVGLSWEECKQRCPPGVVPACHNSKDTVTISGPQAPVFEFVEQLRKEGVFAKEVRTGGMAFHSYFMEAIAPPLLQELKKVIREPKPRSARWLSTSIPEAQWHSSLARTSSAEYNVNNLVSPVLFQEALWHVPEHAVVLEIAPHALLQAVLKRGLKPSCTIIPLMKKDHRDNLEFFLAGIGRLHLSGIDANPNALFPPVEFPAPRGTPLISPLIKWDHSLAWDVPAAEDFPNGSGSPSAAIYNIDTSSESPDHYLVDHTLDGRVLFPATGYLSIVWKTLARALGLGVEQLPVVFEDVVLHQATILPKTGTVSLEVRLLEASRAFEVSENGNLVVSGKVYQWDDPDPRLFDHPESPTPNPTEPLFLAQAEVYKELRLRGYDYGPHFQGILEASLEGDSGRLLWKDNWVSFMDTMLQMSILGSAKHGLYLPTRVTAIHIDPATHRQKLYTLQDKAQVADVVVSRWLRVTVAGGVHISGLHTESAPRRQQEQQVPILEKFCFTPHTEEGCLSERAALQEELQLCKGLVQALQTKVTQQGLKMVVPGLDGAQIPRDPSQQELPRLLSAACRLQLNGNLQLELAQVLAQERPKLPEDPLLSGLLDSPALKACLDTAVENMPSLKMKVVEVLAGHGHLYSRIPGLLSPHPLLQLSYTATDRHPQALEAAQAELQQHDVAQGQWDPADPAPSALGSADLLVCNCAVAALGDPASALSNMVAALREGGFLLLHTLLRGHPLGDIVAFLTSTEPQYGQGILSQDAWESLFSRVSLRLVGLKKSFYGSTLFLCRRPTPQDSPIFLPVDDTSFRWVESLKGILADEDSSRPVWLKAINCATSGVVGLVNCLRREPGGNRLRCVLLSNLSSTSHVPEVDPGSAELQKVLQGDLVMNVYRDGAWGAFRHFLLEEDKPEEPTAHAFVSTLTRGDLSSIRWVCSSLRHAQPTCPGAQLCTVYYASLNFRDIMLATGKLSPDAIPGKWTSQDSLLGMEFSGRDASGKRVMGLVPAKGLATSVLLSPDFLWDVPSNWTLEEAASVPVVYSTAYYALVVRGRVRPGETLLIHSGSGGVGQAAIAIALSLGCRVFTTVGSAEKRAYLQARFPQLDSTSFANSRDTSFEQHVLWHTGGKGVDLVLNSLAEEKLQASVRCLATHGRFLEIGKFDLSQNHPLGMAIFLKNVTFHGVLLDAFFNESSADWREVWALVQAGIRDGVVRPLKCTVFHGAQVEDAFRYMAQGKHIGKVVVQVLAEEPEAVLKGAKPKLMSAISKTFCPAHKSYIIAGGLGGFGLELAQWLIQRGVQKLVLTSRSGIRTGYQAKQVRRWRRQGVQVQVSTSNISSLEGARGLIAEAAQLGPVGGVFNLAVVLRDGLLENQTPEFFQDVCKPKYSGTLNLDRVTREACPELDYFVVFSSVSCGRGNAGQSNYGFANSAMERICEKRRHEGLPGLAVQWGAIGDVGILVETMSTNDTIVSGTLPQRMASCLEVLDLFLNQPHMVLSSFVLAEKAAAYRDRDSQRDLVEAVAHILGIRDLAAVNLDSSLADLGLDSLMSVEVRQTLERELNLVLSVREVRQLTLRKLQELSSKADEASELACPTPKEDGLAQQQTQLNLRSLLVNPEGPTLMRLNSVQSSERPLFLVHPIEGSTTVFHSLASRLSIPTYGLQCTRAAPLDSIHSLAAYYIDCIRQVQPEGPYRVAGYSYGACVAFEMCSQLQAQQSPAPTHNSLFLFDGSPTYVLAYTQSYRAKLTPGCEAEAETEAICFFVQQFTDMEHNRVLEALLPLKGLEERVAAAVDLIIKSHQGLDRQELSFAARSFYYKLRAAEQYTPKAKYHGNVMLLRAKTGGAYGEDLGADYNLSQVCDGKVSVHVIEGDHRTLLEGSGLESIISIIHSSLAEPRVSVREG
beta cell repl = inducers of MIN6 beta-cell proliferation, primary screen, ATP luminescence, uHTS. MIN6 cells proliferation, ATPlite luminescence, 48 h; cells starved in 0.2% serum; 100% = growth in 10% serum. 330,000 tested, 0.29% active. proliferation, % at 10 µM;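 active = compounds whose signal lies at least 3.5 SD above the mean of all wells on their plate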;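 note: 0% = DMSO-treated cells in low-serum medium and 100% = 10% serum control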
pCIP destab = p/CIP-EGFP fusion destabilizers, primary screen, fluorescence, F442A cells | Q05BA5 | 16 h | decrease of EGFP signal, % at 10 µM | 290,000 tested, 0.01% active;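 active = EGFP signal decrease of at least 30% at 10 µM or well 3 SD below plate mean, unless failing retest; inactive = the rest, including hits failing retest or dose response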
MPTP block = mitochondrial permeability transition pore inhibitors, primary screen, biochemical, isolated mouse mitochondria, absorbance. Ca2+ swelling absorbance, 30 min. inhibition, % at 10 µM. 360,000 tested, 1.4% active;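 active = inhibition of 50% or more, scaled per plate between neutral and stimulator controls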;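 note: 0% = DMSO wells given calcium and 100% = 1 mM EGTA wells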
GRIN3A LBD mod = binders of NR3A ligand-binding domain, primary screen, biophysical, differential scanning fluorimetry, uHTS; Glutamate receptor ionotropic, NMDA 3A (GRIN3A) ligand-binding domain; NR3A LBD differential scanning fluorimetry, Tm shift; 0% = protein alone, 100% = glycine-bound protein; Tm shift relative to glycine control, % at 25 µM; 340,000 tested, 2.5% active;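 active = melting temperature shift of at least 10% of the positive control shift, at one fixed dose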
Rh123 counter = fluorescence retest of MPTP screen hits in isolated mitochondria, single concentration; membrane potential, Rhodamine 123 fluorescence; inhibition, % at 10 µM; 5,000 tested, 78% active; shares compounds with MPTP block; in the data active = inhibition above about 22%;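 note: 0% = DMSO vehicle and 100% = positive control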
MPTP abs DR = mitochondrial permeability transition pore inhibitors, dose response, biochemical, absorbance, uHTS hits | shares compounds with MPTP block | isolated mitochondria swelling | IC50, µM | 780 tested, 58% active | AID 651561, 2012; in the data active = IC50 below about 20 µM
MPTP cs DR = fluorescent counter-screen in isolated mitochondria, dose response, counter-screen for MPTP inhibitor project, biochemical, fluorescence, uHTS hits; shares compounds with MPTP block; isolated mitochondria counterscreen, fluorescence read-out; IC50, µM; 780 tested, 49% active; in the data active = IC50 below about 80 µM
The depositor's hits bear a star.

For COC(=O)C1=C(C)NC(C)=C(C(=O)OC)C1c1ccc(-c2cccc(Cl)c2Cl)o1 the results were FAS-TE inh 24, beta cell repl -3, pCIP destab 9, MPTP block 82*, GRIN3A LBD mod 10, Rh123 counter 2, MPTP abs DR >100 and MPTP cs DR >80.
COC(=O)c1cc(Cl)c(NC(=O)/C=C/c2ccc(Cl)cc2Cl)cc1OC was read as FAS-TE inh 12, beta cell repl 1, pCIP destab -12, MPTP block 83*, GRIN3A LBD mod 4, Rh123 counter 3, MPTP abs DR inactive and MPTP cs DR 4.4*.
COc1ccc(CNC(=O)C2CCN(S(=O)(=O)c3c(C)noc3/C=C/N(C)C)CC2)cc1 was read as FAS-TE inh -1, beta cell repl -3, pCIP destab -21, MPTP block 1 and GRIN3A LBD mod 0.
Nc1ncnc2c1ncn2C1C=C(CO)C(O)C1O (stereo not given) was read as FAS-TE inh -6, MPTP block -1 and GRIN3A LBD mod 1.
For C[C@@H](NC(=O)[C@H]1O[C@@H](n2cnc3c(N)ncnc32)[C@H](O)[C@@H]1O)c1cccc2ccccc12 the results were FAS-TE inh 0 and MPTP block -2.
For CCNC(=S)Nc1ccc(Cl)c([N+](=O)[O-])c1 the results were FAS-TE inh 11, beta cell repl -2, pCIP destab 26, MPTP block 96*, GRIN3A LBD mod -1 and Rh123 counter 90*.
`O=C(NCc1ccccc1)c1sc(=S)n2c1[nH]c(=O)c1ccccc12` gave FAS-TE inh 45, beta cell repl -7, pCIP destab -4, MPTP block 86*, GRIN3A LBD mod 12* and Rh123 counter 89*.
CC(O)(Cc1ccccn1)Cc1ccccn1 was read as FAS-TE inh -9, MPTP block 2 and GRIN3A LBD mod 0.
Screening Fc1ccc(NC(=S)SCc2ccc3c(c2)OCO3)cc1F returned FAS-TE inh 18, MPTP block 76* and Rh123 counter 94*.
`Cc1ccc(NC(=S)Nc2ccc(OC(F)F)c(Cl)c2)cc1F` gave FAS-TE inh 24, beta cell repl -7, pCIP destab 19, MPTP block 98*, GRIN3A LBD mod 32* and Rh123 counter 87*.
`Cc1cccc2cc(CN(Cc3ccc(F)cc3)Cc3nnnn3C3CCCC3)c(=O)[nH]c12` gave FAS-TE inh -7, beta cell repl 1, pCIP destab 39, MPTP block 1 and GRIN3A LBD mod -1.
`CCCCCCN1C[C@@H](n2cc(COC(=O)c3ccccc3)nn2)[C@H](O)C[C@@H]1c1ccccc1` gave FAS-TE inh 20 and MPTP block -1.
COc1cc(CNC(=O)c2cc(-c3ccc(OC)cc3C)n[nH]2)cc(OC)c1 was read as FAS-TE inh 1 and MPTP block -1.
`COC(=O)c1ccc(C2c3c(oc4ccccc4c3=O)C(=O)N2CCCN2CCOCC2)cc1` (stereo not given) gave FAS-TE inh 12, beta cell repl -2, pCIP destab -5, MPTP block -1 and GRIN3A LBD mod -1.
`O=C(NC1CCCC1)N[C@@H]1CC[C@@H](CC(=O)N2CCOCC2)O[C@@H]1CO` gave MPTP block 3.
Screening O=C(Nc1cc(S(=O)(=O)N2CCCCC2)ccc1O)c1ccccc1NS(=O)(=O)c1ccc(F)c(F)c1 returned FAS-TE inh 16, beta cell repl 0, pCIP destab -2, MPTP block 91*, GRIN3A LBD mod 28* and Rh123 counter 65*.
CCOC(=O)C1CCN(C(=O)c2ccc(OCC(=O)Nc3cccc(C(F)(F)F)c3)c(OC)c2)CC1 was read as FAS-TE inh 14, beta cell repl -5, MPTP block 10 and GRIN3A LBD mod 1.
For CCN1/C(=C/c2ccc3ccccc3[n+]2CC)C=Cc2ccccc21 the results were FAS-TE inh 0, beta cell repl -6, pCIP destab -60, MPTP block 160*, GRIN3A LBD mod -1 and Rh123 counter 68*.
`Cc1ccc(S(=O)(=O)O/N=C2\CCCc3ccccc32)cc1` gave FAS-TE inh 5, beta cell repl -2, pCIP destab -1, MPTP block 0 and GRIN3A LBD mod 0.
`COc1cccc(Nc2nc(C(N)Cc3ccc(C(F)(F)F)cc3)cs2)n1` (stereo not given) gave FAS-TE inh -3 and MPTP block 6.
`CC(OC(=O)c1ccc(S(=O)(=O)NCc2ccco2)cc1)C(=O)Nc1ccccc1` (stereo not given) gave FAS-TE inh -5, beta cell repl -4, MPTP block 1 and GRIN3A LBD mod 10.
`O=C(CSc1nc2[nH]c(=O)cc(O)c2s1)Nc1cc(Cl)cc(Cl)c1` gave FAS-TE inh -5, beta cell repl -3, pCIP destab -6, MPTP block 1 and GRIN3A LBD mod 5.
`Cc1cc(=O)n(Cc2ccccc2)c2c(C)cccc12` gave FAS-TE inh 17, beta cell repl -2, pCIP destab -10, MPTP block -1 and GRIN3A LBD mod 2.
Screening Fc1ccc(CCNC(=S)Nc2ccc(F)cc2)cc1 returned FAS-TE inh -6, beta cell repl -4, pCIP destab -6, MPTP block 50*, GRIN3A LBD mod 19* and Rh123 counter 93*.
`CCC(CC)C(=O)Nc1ccc(Sc2ccc([N+](=O)[O-])cc2)cc1` gave FAS-TE inh 37, beta cell repl -6, pCIP destab -9, MPTP block 95*, GRIN3A LBD mod -3 and Rh123 counter 77*.
Fc1ccc(NC(=S)Nc2cccc(Cl)c2)cc1 was read as FAS-TE inh 1, beta cell repl -5, pCIP destab 0, MPTP block 86*, GRIN3A LBD mod 13* and Rh123 counter 97*.

High-throughput results deposited in PubChem BioAssay by Sanford-Burnham Center for Chemical Genomics.
